Many of the other results were omitted from the sample, so hits are more common in it than they were.
Dicer inh: inhibitors of human Dicer processing of pre-microRNA | cat-ELCCA pre-miR-21 Dicer processing, chemiluminescence; hits give high values | AID 1347074 | Q9UPY3 | z-score at 25 µM | 6% of 47,000 active; in the data active = z-score above about 3, passing the limit was not always enough;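 also: higher signal means more uncleaved substrate so more Dicer inhibition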
Large screens that a line does not name were inactive; ! = not confirmed by another sample.

COc1ccc(OCCN)cc1	none
COc1ccc(-n2ccsc2=S)cc1	Dicer inh 4.7
CCOC(=O)/C(C#N)=C/c1ccc(Br)cc1	none
O=C(CSc1nnc2sc3ccccc3n12)N1CCCc2ccccc21	none
CCSCCOC(=O)C1=C(C)NC2=C(C(=O)CC(c3cccs3)C2)C1c1ccc(F)cc1 (stereo not given)	none
Clc1ccccc1CN1CCN(Cc2c[nH]c3ccccc23)CC1	Dicer inh 4.48
Oc1ccccc1C1=NN2C(C1)c1cc(Br)ccc1OC2c1ccsc1 (stereo not given)	Dicer inh 4.2
Cc1ccc(S(=O)(=O)Nc2cc(Cl)c(O)c3ncccc23)cc1	Dicer inh 8.6
N#C/C(=C\Nc1ncccn1)C(=O)c1ccccc1Cl	none
Cc1ccc(-c2cc(C(F)(F)F)c(C#N)c(SCC(=O)O)n2)cc1	none
O=C(Nn1c(=S)[nH]c2ccc(Cl)cc2c1=O)c1cccnc1Oc1ccccc1	none
Cc1cc2n(n1)C(c1ccc(N3CCCC3)cc1)Nc1ccccc1-2 (stereo not given)	Dicer inh 4.48
CC(OC(=O)c1cccc(N2C(=O)C3CC=CC(C)C3C2=O)c1)C(=O)c1ccccc1 (stereo not given)	none
CC1Cc2cc(/C(O)=C3/C(=O)C(=O)N(CC4CCCO4)C34C(=O)N(C)c3ccccc34)ccc2O1 (stereo not given)	none
Clc1ccc(-c2ccnc3nncn23)cc1	none
CCN(CCS(=O)(=O)c1ccccc1)S(=O)(=O)c1ccc(Cl)cc1	none
O=C(O)c1ccccc1SC(C(=O)O)c1ccccc1 (stereo not given)	none
COc1cccc(C2c3c(oc4cc(C)c(C)cc4c3=O)C(=O)N2c2ccccn2)c1 (stereo not given)	none
COc1ccc(OC)c(C(=O)c2oc3ccccc3c2NC(=O)CSc2ccccn2)c1	Dicer inh 3.34
O=C(N/N=C/c1cccc2ccccc12)N/N=C/c1cccc2ccccc12	none
COc1ccc(-c2nnc(SCc3ccc(Cl)cc3)o2)cc1	none
NNC(=O)Cn1nc2n(c1=O)-c1ccccc1SC2	Dicer inh 4.1
CCCCOC(=O)Nc1ccc(N(CC)CC)cc1	none
O=C1c2ccccc2C(=O)N1CNc1ccccc1Oc1ccc(Cl)cc1Cl	none
N#Cc1c(-c2ccncc2)[nH]c(=S)[nH]c1=O	Dicer inh 3.57
O=C(Nc1ccc2ccccc2n1)c1cccs1	none
COc1cc2c(cc1OC)C(c1ccc(F)cc1)CC(=O)N2 (stereo not given)	none
C=CCn1c(SC(C(C)=O)C(=O)OCC)nnc1-c1cnn(-c2ccccc2)c1N (stereo not given)	none
CC(C)(C)c1cc2nc(C(F)(F)F)cc(N/N=C/c3ccccc3)n2n1	none
CC(C)NC(=O)CSc1nnc(CSc2cc(C(F)(F)F)nc3ccccc23)n1C	none
COc1ccc(-c2noc(-c3cc(C)cc(C)c3)n2)cc1	none
CCn1c2c(c3cc(F)ccc31)CCCC2=O	none
CCO/C=N/c1oc(-c2ccccc2)nc1C#N	none
c1ccc(Nc2nnc(-c3cccc4ccccc34)o2)cc1	none
Cc1ccc(OC(=O)c2ccc(C(F)(F)F)cc2)c(NC(=O)c2ccc(C(F)(F)F)cc2)c1	none
COc1cccn(Cc2nnc(SCc3ccc(Cl)cc3)n2C)c1=O	none
Cc1[nH]c2ccccc2c1C(=O)CSc1nnc(-c2ccco2)n1-c1ccccc1	Dicer inh 4.68
Nc1ccccc1Sc1ncnc2scc(-c3ccccc3)c12	none
COC(=O)c1cc(NS(=O)(=O)c2ccc(F)cc2)cc(C(=O)OC)c1	none
CN1C(=O)COc2ccc(-c3ccnc4cc(-c5ccc(Cl)cc5)nn34)cc21	none
COc1ccccc1C1Nc2ccccc2NC2=C1C(=O)CC(c1ccc(Cl)cc1)C2 (stereo not given)	Dicer inh 4.3
CN(C)c1ccc(NC2CC(=O)N(c3cccc4ccccc34)C2=O)cc1 (stereo not given)	none
COc1ccc(O)c(C2=NN3C(C2)c2cc(Cl)ccc2OC3c2ccsc2)c1 (stereo not given)	none
CC1=C(C(=O)OC(C)C)C(c2ccc3c(c2)OCO3)C2=C(CC(c3cccs3)CC2=O)N1 (stereo not given)	none
CCN(CC)CCCC(C)Nc1nc(C)nc2ccccc12 (stereo not given)	Dicer inh 4.34
Brc1ccc(CN2CCN(Cc3c[nH]c4ccccc34)CC2)cc1	none
Cc1nn(CC(O)Cn2c(C)c(C)c3ccccc32)c(C)c1Br (stereo not given)	none
CCc1ccc(C2C(C#N)=C(C)NC3=C2C(=O)CCC3)cc1 (stereo not given)	none
COc1ccc(C2CC(=O)C3=C(C2)Nc2ccccc2NC3c2ccc(O)cc2)cc1 (stereo not given)	none
CCCOc1ccccc1C1C(C(=O)OCC)=C(C)NC2=C1C(=O)CC(c1ccccc1)C2 (stereo not given)	none
Cc1onc(-c2ccccc2)c1C(=O)n1cccc1	none
CC(C)C(NC(=O)OCC1c2ccccc2-c2ccccc21)C(=O)O (stereo not given)	none
COC(=O)c1cc(S(=O)(=O)N(C)Cc2ccccc2)oc1C	none
Cc1ccc2oc(=O)n(CCC(=O)O)c2c1	none
O=S(=O)(CCN(CCS(=O)(=O)c1ccccc1)c1ncccn1)c1ccccc1	none
O=S1(=O)c2ccccc2NC(c2cccc3ccccc23)N1Cc1ccccc1 (stereo not given)	none
CC1=C(C(=O)OC(C)C)C(c2ccccc2C)C2=C(CC(C)(C)CC2=O)N1 (stereo not given)	none
O=C(NCc1ccc(Cl)cc1)c1ccccc1	none
Cn1cc(Br)c(=O)n(C)c1=O	none
CC(C)(C)c1ccc2c(c1)CN(c1ccc(F)cc1)CO2	Dicer inh 6.3
CC(=O)NNC(=O)c1c(-n2c(C)ccc2C)sc2c1CCCC2	none
Cn1c(=O)c2c(nc(OC/C=C/c3ccccc3)n2Cc2ccc(Cl)c(Cl)c2)n(C)c1=O	none
COc1ccc(C2Oc3ccccc3C3CC(c4ccccc4O)=NN32)cc1OC (stereo not given)	Dicer inh 4.8
CNC(=O)c1ccccc1S(=O)c1cccc2cccc(CO)c12 (stereo not given)	none
COc1ccc(C2CC(=O)C3=C(C2)NC(C)=C(C(=O)OC(C)C)C3c2ccccc2OC)cc1OC (stereo not given)	none
COc1ccc(Oc2coc3cc(OC(=O)c4cccs4)ccc3c2=O)cc1	none
O=C(O)CCC(=O)c1ccc(Cl)cc1	none
ONC(=NCCc1ccncc1)C(c1ccccc1)c1ccc(F)cc1 (stereo not given)	none
O=C(CSCc1cccc2ccccc12)NNC(=O)C(F)(F)F	none
CCOC(=O)c1cc(-c2ccccc2)sc1NC(=S)Nc1ccc(OC)cc1OC	none
CCOc1cc(S(=O)(=O)n2cnc3cc(C)c(C)cc32)ccc1F	none
CC1(C)C=Cc2cc(-c3noc(-c4cccc(C(F)(F)F)c4)n3)ccc2O1	none
O=c1[nH]c(-c2ccccc2Cl)nc(=S)[nH]1	none
Cc1ccc(NC(=S)Nc2ccccc2C)c(C)c1	none
CCc1nnc2c3c4c(sc3ncn12)CC(C)CC4 (stereo not given)	none
COc1cccc(C2Sc3ccccc3NC3=C2C(=O)c2ccccc23)c1 (stereo not given)	none
CCc1cc2c(=O)c(-c3nc4ccccc4n3C)c(C(F)(F)F)oc2cc1O	none
CS(=O)(=NS(=O)(=O)c1ccc(Cl)cc1)c1ccccc1 (stereo not given)	none
O=C(COc1ccc(Cl)cc1)Nc1ccc(Cl)cn1	none
Cc1nc2ccccn2c1-c1ccnc(SCC(=O)c2cccc(C(F)(F)F)c2)n1	none
CC(C)(C)OC(=O)NC1CCN(C(=O)Nc2ccc(F)cc2F)CC1	none
CC(C)(C)NC(=O)c1cnn2c1NC(c1ccc(F)cc1)CC2C(F)(F)F (stereo not given)	none
CCCCC(=O)N(c1ccc2oc(=O)sc2c1)S(=O)(=O)c1ccc(OC)cc1	none
COC(=O)c1ccccc1NC(=O)c1ccccc1Cl	none
Fc1cccc(Cl)c1Cn1nnc(-c2c(Cl)cccc2Cl)n1	none
CC(=O)OCc1cc(/C=N/N(C(C)=O)c2ccccc2)nn1-c1ccccc1	Dicer inh 3.5
O=C(Nc1ccc(-c2nc3cc(Cl)ccc3o2)cc1)c1ccc([N+](=O)[O-])o1	none
O=c1c(-c2cc(F)ccc2F)c(O)nc2n1CCCC2	none
CC(=O)Nc1ccc(NC(=O)c2nccnc2C(=O)O)cn1	none
CCOC(=O)C1=C(C)NC2=C(C(=O)CC(c3ccccc3)C2)C1c1ccccc1Cl (stereo not given)	Dicer inh 3.7
COC(=O)Cc1nc(NS(=O)(=O)c2ccc(OC(F)(F)F)cc2)sc1C	none
CCN(/C=C/c1nnnn1-c1ccc(Br)cc1)CC	none
O=c1[nH]c2ccc(S(=O)(=O)NC3CCCCC3)cc2[nH]1	Dicer inh 4.7
CCCCc1c(O)c2ccc(C)cc2n(CC)c1=O	none
COc1cc(/C=C/c2cc(C(F)(F)F)[nH]c(=O)n2)ccc1O	none
CSC(N)=Nc1ccc(Cl)cc1	Dicer inh 3!
